Reference: PubChem BioAssay (Tox21)
Records with an inconclusive call do not appear. Entries that show only a call come without a potency. Active and inactive are the calls of the source. Calls follow the shape of the dose curve; as a rule, active = well fitted cell-killing curve with a large enough effect in the repeat runs; inconclusive = weak or mixed curves, or effect the other way; inactive = flat fitted curve, though single readings scatter. Where a SMILES comes first, the peptide text is derived from it.

test: qHTS RealTime-Glo MT Cell Viability Assay in HEK293 cells - 16 hour (AID 1224872); settings: RealTime-Glo luminescence; series mostly up to 76.8 µM; also: top concentration of the series differs between compounds; nearly all actives have a fitted effect of over 50% in size
Method in brief: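 Luminescence generated by NanoLuc from substrate produced by living HEK293 cells served as the viability signal. Each value reflects the reading at its stated time point during continuous 40 h compound exposure at 37 C.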

| SMILES | Potency | activity change, negative = cytotoxicity |
| --- | --- | --- |
| CCO | inactive | – |
| CC1=C(O)C(=O)C(C)O1 (stereo not given) | inactive | – |
| COP(=O)(O)OP(=O)(O)OC | inactive | – |
| COC(=O)c1ccccc1C(=O)O | inactive | – |
| CCCCCCCCCCCCCCCCCCOCCO | – | -4.86% [at 15.8 µM] (inactive) |
| CCNC(=O)NCc1cccc(Cl)c1 | inactive | – |
| OC1OCCOC1O (stereo not given) | inactive | – |
| Cc1c(Cl)cccc1Cl | inactive | – |
| CC(=O)OC1CCCCC1C(C)(C)C (stereo not given) | inactive | – |
| CCCCCCC1(C)CCC(=O)O1 (stereo not given) | inactive | – |
| C=CCCCCCCCC | inactive | – |
| Cc1cc(C)c(C(=O)O)c(C)c1 | inactive | – |
| CC1(C)Cc2cccc(N)c2O1 | inactive | – |
| COC(C)(OC)OC | inactive | – |
| O=C(NCN1CCOCC1)c1cnccn1 | inactive | – |
| COc1cc(/C=C/C(N)=O)cc(OC)c1OC | inactive | – |
| CCCCOCC(C)O (stereo not given) | inactive | – |
| COC(=O)CCCCC(CCSS/C(CCO)=C(\C)N(C=O)Cc1cnc(C)nc1N)SC(C)=O (stereo not given) | inactive | – |
| C[C@]12CCC(=O)C=C1CC[C@H]1[C@@H]3CC[C@](O)(C(=O)CO)[C@@]3(C)C[C@H](O)[C@@]12F | inactive | – |
| CCn1cc(C(=O)O)c(=O)c2cnc(N3CCCC3)nc21 | – | 1.68% [at 6.97 µM] (inactive) |
| C[C@@H](O)C(=O)O | inactive | – |
| O=C(Cl)c1ccccc1[N+](=O)[O-] | inactive | – |
| CC(=O)N[C@@H](CO)C(=O)N[C@@H](CC(=O)O)C(=O)N[C@@H](CCCCN)C(=O)N1CCC[C@H]1C(=O)O (Ac-SDKP-OH) | inactive | – |
| COc1cc(OC)nc(O[C@H](C(=O)O)C(OC)(c2ccccc2)c2ccccc2)n1 | inactive | – |
| CC1(C)CC(OC(=O)CCCCCCCCC(=O)OC2CC(C)(C)NC(C)(C)C2)CC(C)(C)N1 | – | 3.79% [at 15.8 µM] (inactive) |
